Screening results: PubChem, National Center for Advancing Translational Sciences (NCATS)
KDM5B inhibitor: Primary screen for KDM5B Histone Demethylases FDH-coupled qHTS | KDM5B demethylase, FDH-coupled NADH fluorescence (FDH is formaldehyde dehydrogenase) | Potency, µM (series often up to 57.7 µM), actives largely listed as inhibitors | 220,000 tested, 2.6% active | AID 1347165, 2019; active means well fitted inhibition curve with a large enough effect; further: nearly all actives have a fitted effect of over 70% in size
Target sequence (Q9UGL1 whole entry, looked up): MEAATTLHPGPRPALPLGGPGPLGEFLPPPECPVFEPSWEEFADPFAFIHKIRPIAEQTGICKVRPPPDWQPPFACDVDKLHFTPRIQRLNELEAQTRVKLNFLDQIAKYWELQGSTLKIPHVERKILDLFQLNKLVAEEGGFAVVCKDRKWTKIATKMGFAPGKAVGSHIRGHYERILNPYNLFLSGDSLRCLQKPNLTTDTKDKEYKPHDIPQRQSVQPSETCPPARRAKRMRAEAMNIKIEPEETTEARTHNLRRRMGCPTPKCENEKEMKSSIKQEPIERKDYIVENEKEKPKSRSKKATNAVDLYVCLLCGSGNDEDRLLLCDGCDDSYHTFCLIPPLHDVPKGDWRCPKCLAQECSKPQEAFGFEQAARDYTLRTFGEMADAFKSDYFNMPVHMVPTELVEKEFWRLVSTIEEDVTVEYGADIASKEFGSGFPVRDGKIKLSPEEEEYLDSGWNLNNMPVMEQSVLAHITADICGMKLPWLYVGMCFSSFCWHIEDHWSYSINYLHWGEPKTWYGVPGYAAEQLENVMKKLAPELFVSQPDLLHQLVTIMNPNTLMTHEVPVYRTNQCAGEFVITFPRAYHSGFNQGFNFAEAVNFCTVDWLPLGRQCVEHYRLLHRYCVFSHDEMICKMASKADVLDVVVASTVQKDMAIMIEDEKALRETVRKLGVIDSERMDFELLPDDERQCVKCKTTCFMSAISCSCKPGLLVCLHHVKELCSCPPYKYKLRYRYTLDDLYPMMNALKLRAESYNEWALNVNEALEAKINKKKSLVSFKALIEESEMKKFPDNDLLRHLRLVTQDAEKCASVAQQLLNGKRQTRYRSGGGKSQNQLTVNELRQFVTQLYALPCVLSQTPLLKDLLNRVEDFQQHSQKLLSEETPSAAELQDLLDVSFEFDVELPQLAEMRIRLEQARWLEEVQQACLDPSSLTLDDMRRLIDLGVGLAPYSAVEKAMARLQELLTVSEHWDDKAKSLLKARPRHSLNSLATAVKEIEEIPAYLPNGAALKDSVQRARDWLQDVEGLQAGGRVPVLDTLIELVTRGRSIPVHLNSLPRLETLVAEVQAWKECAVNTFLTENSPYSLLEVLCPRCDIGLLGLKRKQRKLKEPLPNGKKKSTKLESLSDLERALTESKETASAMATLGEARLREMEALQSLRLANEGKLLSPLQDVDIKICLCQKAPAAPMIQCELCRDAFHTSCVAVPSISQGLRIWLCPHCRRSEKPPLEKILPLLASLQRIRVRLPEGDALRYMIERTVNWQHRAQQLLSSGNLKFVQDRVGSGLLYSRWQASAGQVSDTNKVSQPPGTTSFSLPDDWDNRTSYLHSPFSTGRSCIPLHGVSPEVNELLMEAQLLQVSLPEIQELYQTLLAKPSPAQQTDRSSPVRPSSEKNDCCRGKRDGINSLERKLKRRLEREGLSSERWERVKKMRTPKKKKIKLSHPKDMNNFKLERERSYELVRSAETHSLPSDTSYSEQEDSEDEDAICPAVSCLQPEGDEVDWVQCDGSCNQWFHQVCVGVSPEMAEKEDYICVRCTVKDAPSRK
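qHTS format, multiple compound concentrations. Buffer 50 mM HEPES pH 7.5/0.01% Tween-20; 200 nM KDM5BΔAP final; 10 min compound preincubation; substrate-mix levels 12.5 µM peptide, 25 µM α-KG, 0.25 mM NAD⁺; 30 min RT; ΔRFU.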
A number is an active result; . = inactive. The sample as a whole holds a higher share of hits than the screen did.

SMILES	KDM5B inhibitor
CN(C)C[C@@H]1CN(C)C[C@H]1NC(=O)Cc1ccc(Cl)cc1	.
O=C(c1ccc(C(F)(F)F)cc1)N1CCc2nc(C3CC3)nc(-c3ccc(Cl)cc3)c2CC1	.
COc1ccccc1-c1ncc2c(n1)OCCN(c1cccc(C(F)(F)F)c1)C2=O	31.6µM
c1ccc(Nc2cnc3ccc(N4CCOCC4)nn23)cc1	.
CC(C)CNC(=O)C(NC(=O)c1ccccc1)C1CCN(C(=O)CC(C)C)CC1 (centres undefined)	.
CC1(c2ccccc2)N(Cc2ccccc2)C(=O)OC12CCN(Cc1ccncc1)CC2 (centres undefined)	.
COC(=O)c1ccc(/C=N/OCc2ccc(Cl)c(Cl)c2)cc1	.
Cc1cccc(Nc2ncncc2-c2nc(-c3ccccc3)no2)c1C	28µM
Cc1nc2cc(NS(=O)(=O)c3ccccc3Cl)ccc2o1	.
CCOc1ccccc1CNC(=O)c1cc(-c2ccc(OC)cc2)nc2ccc(C(C)C)cc12	.
CCCCn1nc(C(=O)Nc2ccc(Br)cc2F)c2ccccc2c1=O	.
C/C(CC(C)(C)C1CCCCC1)=N\N=C(N)N	.
CC(C)(C)c1cc(C(=O)N2CCN(c3ncccn3)CC2)nn2cccc12	.
CSc1cccc(NC(=O)c2ccc(Cl)cc2I)c1	.
Cc1nc2cc(NS(=O)(=O)c3cc(F)cc(F)c3)ccc2o1	.
CN(Cc1ccc(-c2ccccc2)cc1)Cc1cccnc1	.
COc1ccccc1CNC(=O)CCC[C@H]1NC[C@@H]2C[C@H]1CN(Cc1ccccc1)C2	4.5µM
Cc1ncsc1CN1CCCCC1c1nc(CCOCC2CC2)no1 (centres undefined)	18µM
CC(Cn1cncn1)NCc1cc(=O)c2cc(F)ccc2[nH]1 (centres undefined)	.
Cc1cccc(-c2cn[nH]c2C2CCN(C(=O)c3ccccc3OC(F)F)CC2)c1	.
COCCCNc1ccc2nnc(-c3ccc(C)cn3)n2n1	40µM
CN(C)CCCOc1ccc(-c2cnc(N)cn2)cn1	32µM
CC(C)c1nnc(NC(=O)c2nn(C(C)C)c(=O)c3ccccc23)s1	.
NC(=O)COc1ccccc1OC[C@@H]1CCCN2CCCC[C@H]12	.
Cc1ccc(C(=O)N2CCCC3(C2)C(=NC2CCCC2)NC(=O)N3c2cc(F)cc(F)c2)cc1 (centres undefined)	.
SMILES	KDM5B inhibitor
O=C1CC(c2ccccc2)N(C(=O)C2CC2)CCCN(C(=O)c2ccc3cc[nH]c3c2)CCN1 (centres undefined)	28µM
CN1Cc2ccc(NCc3ccccc3)nc2C(C)(C(=O)NCCOc2ccccc2)C1 (centres undefined)	32µM
O=C1N(Cc2ccccc2)CCOC12CCN(Cc1cc(F)ccc1F)CC2	.
CC(C)(C)c1ccc(C2C(C(=O)c3cccs3)=C(O)C(=O)N2c2nncs2)cc1 (centres undefined)	.
COCCNc1oc(-c2ccc(OC)cc2)nc1S(=O)(=O)c1ccc2c(c1)OCCO2	.
COc1ccc(OCC(=O)N2CCC3(CC2)C(=O)NCCN3C)cc1	.
O=C(CCc1ccccc1)N1C[C@@H](CO)[C@H](c2nc(C3CC3)no2)C1	.
COc1ccccc1C(=O)Nc1ccnn1C1CCN(c2cnccn2)CC1	28.2µM
Cc1nc2nc(N(Cc3ccc(F)cc3)C(=O)c3ccco3)[nH]n2c(=O)c1Cc1ccccc1	.
Fc1ccc(CNC(=S)NCc2ccccc2Br)cc1	.
COCCn1c(SCC(=O)c2cc(C)c(C)cc2C)nc2ccccc2c1=O	.
O=C(c1nc(-c2cccnc2)c2ccccn12)N1CCOCC1	112µM
CNC(=O)NC(=O)CCCN1CCN(c2oc(C3CC3)nc2C#N)CC1	.
CSCC(=O)N[C@H]1CCN2C(=O)N(c3ccc(C(C)C)cc3)C(=O)[C@@H]2C1	.
COc1ccccc1C(=O)Nc1ccc2oc(-c3cccc(I)c3)nc2c1	.
O=C(O)CCC(=O)N[C@H]1CCN2C(=O)c3cc(/C=C/c4ccccc4)ccc3NC(=O)[C@H]12	40µM
CCn1ncc(C(=O)N[C@@H]2CN(c3ccccn3)C[C@H]2CN(C)C)c1C	32µM
CC(SC(C)c1ccc(F)cc1)C(=O)NC(N)=O (centres undefined)	.
Cc1cc(N2CCOC(C(F)(F)F)C2)nc(-c2ccccc2)n1 (centres undefined)	.
Nc1c(-c2nc3ccccc3[nH]2)c2ccccn2c1C(=O)c1cccc(Br)c1	.
Cc1oc(-c2ccccc2)nc1C(=O)Nc1ccc(F)c(C(N)=O)c1	.
O=C1Cc2cc(-c3csc(NC4CCCCC4)n3)cc3c2N1CCC3	.
CC(C)c1noc(-c2cn(C3CCN(C(=O)c4ccccc4F)CC3)nn2)n1	.
COc1cccc(Nc2nc(-c3c(C)noc3C)cc3cc(CN(C)C)oc23)c1	35µM
OCCCc1nc2ccccc2s1	.
SMILES	KDM5B inhibitor
COc1ccc(-c2cc(N3CCCN(C(=O)c4ccccc4OC)CC3)n[nH]2)cc1	.
CCn1cnnc1CC1CCN(C(=O)c2ccccc2)CC1	.
C/C(=N\Nc1ccc([N+](=O)[O-])cc1)c1ccc(C)cc1C	.
COCc1c(C(=O)NCC(c2ccco2)N2CCCC2)sc2cccc(F)c12 (centres undefined)	.
NC(=O)C1(C(=O)NCc2nc(-c3cccc(F)c3)c(-c3ccccn3)[nH]2)CC1	.
COc1ccc(S(=O)(=O)NC[C@H]2Cn3c(-c4ccc(F)cc4)cnc3CO2)cc1	.
Cc1ccc(-c2nc3nc(CN4CCCC4)cc(=O)n3[nH]2)cc1	.
COc1ccc(CCNC(=O)c2cc(C3CC3)nc3c2cnn3C(C)C)cc1OC	.
CSCC(=O)NCc1ccco1	.
Cc1nc2ccccc2c(C)c1CC(=O)NC(C)c1ccco1 (centres undefined)	.
Cc1ccc2nc(/C(C#N)=C/c3sccc3C)[nH]c2c1	.
CCN(CC)S(=O)(=O)c1ccc2c(c1)CC(C(=O)NCCc1ccc(Cl)cc1)N2C(C)=O (centres undefined)	.
O=C(CCC[C@H]1NC[C@@H]2CC1CN(Cc1ccccc1)C2)N1CCCC1	.
Cc1cccc(-c2noc([C@@H]3C[C@@H](O)CN3Cc3ncc[nH]3)n2)c1	.
O=C(NC1CCN(Cc2ccc(Cl)cc2)CC1)c1cc(C2CC2)nc2ccccc12	.
Nc1ncc(-c2ccccc2)c(-c2ccc(OCc3ccc(F)cc3)cc2O)n1	.
CC(=O)Nc1ccc(C(=O)COc2ncnc3sc4c(c23)CCC4)cc1	.
O=C(Nc1cc(C(F)(F)F)ccc1N1CCOCC1)C1CC1	.
O=C(Nc1nnc(C2CC2)s1)C1CC(c2ccccc2)=NO1 (centres undefined)	.
Cn1cc(-c2cnc3[nH]cc(CC(=O)N4CCCC4)c3c2)cn1	.
O=C1CCN(Cc2ccncc2)CCCC(C(=O)NCCN2CCC(N3CCCCC3)CC2)CCN1 (centres undefined)	.
CNC(=O)/C=C/c1ccc([N+](=O)[O-])cc1	.
Cc1cc(C(=O)OCC(=O)Nc2ccc(C)c(F)c2)c2ccccc2n1	.
Clc1ccc(-c2noc(-c3ccncc3)n2)cc1	.
COc1ccc(-c2cn(C)c(=O)n3cc(CN4CCN(C)CC4)nc23)cn1	.
